# Shown are actives, neighbours in structure and some others; about 7.5% of the full set was active somewhere.
# KinaseGlo FLuc – blocks Kinase-Glo luciferase, a counter-screen artifact. AID 1379. Kinase-Glo luciferase, ATP luminescence, 8 min. 0.28% of 200,000 active. Q27757. Potency, µM (series often up to 38.3 µM), inactives show at the top dose activity change, negative = inhibition, most hits filed as inhibitors; further: on the % scale 0 is the no-effect control and ±100 the full control effect; nearly all actives have a fitted effect of over 60% in size
#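 Substrate mix (final 50 mM imidazole pH 7.2, 50 mM KCl, 7 mM MgCl2, 10 uM ATP, 0.01% Tween 20, 0.05% BSA) plus pin-tool compound, then Kinase-Glo detection mix; 8 min ambient, luminescence read.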
# ELG1 genotox – genotoxicity induction in ELG1-luciferase HEK293T cells | HEK293T ELG1-luciferase reporter, luminescence, 16 h | Potency, µM (series often up to 46 µM), for the others: at the highest dose activity change, positive = activation, usual class: activators | 1.3% of 330,000 active | AID 504466; further: % of control where 0% means no effect; nearly all actives have a fitted effect of over 60% in size
#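 ELG1-luciferase HEK293T cells, 2,000/well; compound pinned in; 16 hr, 37 °C, 5% CO2; ONE-Glo, 30 min RT; luminescence on CCD imager.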
# FLuc counter – firefly luciferase modulation, counter-screen for miR-21 project. P08659. purified FLuc, Km substrates, luminescence inhibition. Potency, µM (series often up to 57.5 µM), without a hit: at the top dose activity change, negative = inhibition, usual class: inhibitors. 6.9% of 360,000 active. AID 588342;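 further: plate controls were vehicle for no effect and reference inhibitor for full effect; nearly all actives have a fitted effect of over 55% in size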
# Target sequence (P08659 whole entry, looked up): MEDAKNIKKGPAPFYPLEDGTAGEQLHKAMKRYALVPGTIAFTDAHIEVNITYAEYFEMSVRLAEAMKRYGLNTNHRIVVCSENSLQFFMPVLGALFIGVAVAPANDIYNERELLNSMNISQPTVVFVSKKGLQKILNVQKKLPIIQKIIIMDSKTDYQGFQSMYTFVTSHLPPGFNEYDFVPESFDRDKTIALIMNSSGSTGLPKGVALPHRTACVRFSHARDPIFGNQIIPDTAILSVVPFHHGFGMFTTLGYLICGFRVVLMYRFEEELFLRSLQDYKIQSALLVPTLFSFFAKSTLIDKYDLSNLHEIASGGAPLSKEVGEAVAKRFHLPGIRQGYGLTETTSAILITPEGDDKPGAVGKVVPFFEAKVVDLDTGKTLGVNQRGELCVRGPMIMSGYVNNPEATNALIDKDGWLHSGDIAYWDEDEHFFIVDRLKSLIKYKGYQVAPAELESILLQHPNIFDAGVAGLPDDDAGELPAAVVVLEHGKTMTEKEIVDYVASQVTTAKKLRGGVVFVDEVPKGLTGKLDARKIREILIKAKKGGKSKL
#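 Purified P. pyralis luciferase, 10 nM final, with Km-level 10 uM D-luciferin and 10 uM ATP in 50 mM Tris acetate pH 7.5, 10 mM Mg acetate, 0.01% Tween-20, 0.05% BSA; 6-point qHTS titration about 60 µM downward; luminescence read.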
# Rab9 promoter act – Rab9 promoter activation; AID 485297; Potency, µM (doses to about 9.22 µM), inactives show at the highest dose activation, negative = inhibition, hits mostly activators; Huh7 Rab9 promoter-luciferase reporter, luminescence, 24 h; 2.8% of 320,000 active; further: % of control where 0% means no effect; nearly all actives have a fitted effect of over 60% in size
#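 Luminescence read-out: Huh7 cells stably expressing Rab9-luciferase, treated 24 h with compound at 37 °C, then lysed with luciferase reagent for 10 min at ambient before reading.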
# NPC1 prom act – NPC1 promoter activation; Potency, µM (highest dose often 9.22 µM), for the others: top-dose activation, actives largely listed as activators; AID 485313; Huh7 NPC1 promoter luciferase reporter, 24 h; 2.4% of 320,000 active; further: % of control where 0% means no effect; nearly all actives have a fitted effect of over 60% in size
#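 Huh7 cells stably carrying NPC1 promoter–luciferase, plated in Opti-MEM with 10% FBS for 2 h, were exposed to compound in DMSO for 24 h at 37 °C; luciferase reagent was added for 10 min and luminescence read.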
# SMN2 splice up – SMN2 splice variant enhancement; HEK293 SMN2-luciferase splicing reporter, luminescence, 30-36 h; Potency, µM (doses to about 46.1 µM), for inactives: at the top dose activity change, positive = activation, usual class: activators; 2.8% of 210,000 active; AID 1458; further: % of control where 0% means no effect; nearly all actives have a fitted effect of over 55% in size
#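 HEK293 cells carry an SMN2 […]–luciferase reporter in which exon 7 inclusion puts luciferase in frame. Cells were plated 10-12 h before compound addition, then incubated 30-36 h at 37C. ONE-Glo luminescence was read; sodium butyrate at 4.5 mM final served as control.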
# Starred values were filed as active, the others as inactive; ? = inconclusive; / = no result given; [ ] = dose if it differs, or a comment. The call rests on the fitted dose curve; in most records, active means well fitted curve in the direction sought with a large enough effect; inconclusive means small, poorly fitted or top-dose-only effect, or another doubt; inactive means no such curve, though single readings can be large; an effect the other way counts as inactive or inconclusive. Potency means the concentration at half of the fitted maximal effect.
SMILES,KinaseGlo FLuc,ELG1 genotox,FLuc counter,Rab9 promoter act,NPC1 prom act,SMN2 splice up
Cc1ccc(C)c(CN2C(=O)c3ccccc3S(=O)(=O)c3ccc(C(=O)N4CCCCC4)cc32)c1,/,/,3%,/,/,-11%
COc1ccccc1-c1nnc(SCC(=O)N2CCOCC2)o1,1%,4%,?,18%,15%,8.9µM*
N#C/C(=N\Nc1ccccc1F)C(=N)N1CCCCC1,0%,21µM*,12µM*,1.6µM*,3.2µM*,11µM*
C/C(=N/NC(=O)c1nnn(-c2nonc2N)c1-c1ccccc1)c1ccc2c(c1)OCO2,/,-11%,-1%,1%,1%,/
CCOC(=O)Cn1c(=O)oc2cc(S(=O)(=O)N3CCC(C(=O)OCC)CC3)ccc21,/,/,-1%,/,/,-1%
O=C(NCc1ccc(Cl)cc1)c1cc2ccccc2oc1=O,/,8%,?,2%,1%,/
COc1ccc(C#Cc2ccc3c(c2)c(=O)c2ccccc2n3C)cc1,/,-3%,12µM*,15%,16%,/
CCOc1ccc(Cl)cc1S(=O)(=O)n1nnc2ccccc21,2%,-5%,0%[2.3 µM],-6%,-2%,25µM*
O=C(CSc1cn(CCNC(=O)c2ccccc2F)c2ccccc12)Nc1ccc2c(c1)OCCO2,/,/,13µM*,/,/,-16%
O=C(NCc1ccccc1Cl)c1ccc2ccccc2n1,/,?,15µM*,?,?,/
Cc1cccc(OCCOC(=O)CN2C(=O)NC3(CCCC3)C2=O)c1,/,0%,-1%,6%,-9%,/
COc1ccc(C(=O)NCC(c2cccnc2)N2CCc3ccccc3C2)cc1OC (stereo unspecified),/,/,0.67µM*,/,/,/
CC(C)CSC1=NSC2=NC(=O)/C(=C\c3ccccc3)C(=N)N12,1%,?,17µM*,2.8µM*,3.2µM*,?
COc1ccc(/C=C/C(=O)OC(C)C(=O)c2ccccc2)cc1OC (stereo unspecified),/,12%,-16%,-3%,0%,/
O=C(NCc1ccccc1)C1CCCC1,/,-3%,-6%,1%,5%,/
COc1ccccc1NC(=O)C1=C(C)Nc2nc(SCc3ccccc3)nn2C1c1cccs1 (stereo unspecified),/,/,-9%,/,/,4%
Cc1ccc(Nc2nc(Cl)nc(NC(C)(C)C)n2)cc1,/,?,12µM*,21%,?,/
O=C(O)CCc1ccc(S(=O)(=O)Nc2ccccc2C(=O)NCCc2ccccc2)cc1,/,?,19µM*,3.2µM*,2.2µM*,/
O=C(Nc1ccc2c(c1)OCO2)c1cc(-c2cccc(O)c2)on1,/,10%,2.1µM*,-2%,7%,/
Fc1ccc(CNc2ncnc3c2cnn3-c2ccccc2)cc1,-3%,/,?,/,/,-17%
CC(=O)c1ccc(OC(=O)CCNC(=O)c2ccccc2)cc1,/,3%,/,/,/,/
CC(C)NC(=O)c1ccc(Cn2c(SCC(N)=O)nc3ccccc3c2=O)cc1,/,/,6%,/,/,/
COc1cc(-c2nc3cnccn3c2Nc2ccc(C(C)C)cc2)ccc1O,20%,14%,-1%,-2%,-2%,-9%
O=C(O)c1cccc(N2CCCC2=O)c1,7%,3%,-18%,-1%,0%,-2%
COc1ccc(NC(=O)/C=C/c2ccccc2)cn1,-2%,?,8.5µM*,2.5µM*,3.5µM*,10%[1.84 µM]
SMILES,KinaseGlo FLuc,ELG1 genotox,FLuc counter,Rab9 promoter act,NPC1 prom act,SMN2 splice up
COc1cccc(-c2cc(NCc3cccs3)ncn2)c1,-13%,/,/,/,/,8.9µM*
CC(C)CCOc1ccc(C2CC(=O)N(C)C2=O)cc1 (stereo unspecified),-3%,7%,-17%,12%,5%,/
CS(=O)(=O)CCCCN=C=S,-5%,/,/,/,/,-7%
Cc1nc2ccccn2c1CN(C)C(=O)C1CCC(=O)N(CCc2cccc(F)c2)C1 (stereo unspecified),/,2%,2%,0%,-3%,/
Nc1c(C(=O)Nc2ccc(OC(F)(F)F)cc2)nnn1Cc1ccccc1,/,/,-1%,/,/,-5%
O=C(c1ccco1)N1N=C(c2ccccc2)CC1c1ccc2nccnc2c1 (stereo unspecified),/,3%,17µM*,-1%,-3%,/
O=C(Nc1nc(-c2ccccn2)cs1)C1CCCC1,0%,0%,24µM*,?,29%,30%
CCCOC(=O)c1ccc(NC(=O)c2ccccc2OC)cc1,-3%,16%,?,14%,10%,-18%
O=C(Nc1ccc2[nH]ncc2c1)c1ccc(F)cc1,/,?,8.5µM*,2.2µM*,2.8µM*,/
O=C(NCc1ccccc1)c1ccc2c(=O)n3c(nc2c1)CCCCC3,/,3%,-1%,6%,-1%,/
Cc1ccc(S(=O)(=O)c2nnn3c2nc(N2CCN(c4ccc(F)cc4)CC2)c2cc(Cl)ccc23)cc1C,/,/,0%,/,/,12%
N#CCSc1nc2[nH]ncc2c(=O)n1-c1ccccc1Br,10µM*,?,0.13µM*,0.32µM*,?,/
O=C1Nc2ccccc2S/C1=C/Nc1cccc(Cl)c1,-9%,?,8.5µM*,4.5µM*,?,-3%
COc1ccc([N+](=O)[O-])cc1NCc1ccccc1,-1%,?,1%,-3%,-4%,32µM*
O=C(NC1CCCCCC1)C(=S)NCc1ccccc1,4%,14%,21µM*,?,14%,25%
N#CC1=C(N)Oc2c(ccc3ccccc23)C1c1ccsc1 (stereo unspecified),2%,15µM*,?,-23%,-5%,-29%
C/C(=N/Nc1ccccc1[N+](=O)[O-])c1ccc(C)c([N+](=O)[O-])c1,/,9%,-1%,?,3.2µM*,/
N/C(=N/OC(=O)c1ccccc1Cl)c1nonc1N,?,?,8.5µM*,?,20%,5%
COCCn1c(=O)c(-c2ccc(Cl)cc2)nc2cnc(Oc3ccccc3)nc21,1%,/,/,/,/,-25%
Cc1cc(NC(=O)c2cnccn2)no1,0%,-1%,2%,15%,-1%,-21%
Cc1ccc(-c2cc(C(=O)NCCCN3CCOCC3)c3ccccc3n2)cc1C,/,-4%,12µM*,1%,5%,/
CC1CCCCC1NS(=O)(=O)CCNC(=O)c1ccc2c(c1)OCO2 (stereo unspecified),/,6%,2%,0%,-3%,/
CCC(=O)Nc1cccc(-c2nc3ccccc3o2)c1,4%,11%,?,24%,10%,14%
Cc1ccc2cccc(OCC(=O)Nc3cccc(S(=O)(=O)N4CCCC4)c3)c2n1,/,-12%,0%,-3%,-2%,/
Cc1ccccc1Nc1c(-c2ccc(N3CCOCC3)cc2)nc2ccc(Cl)cn12,/,/,2.4µM*,/,/,4%
Cc1ccc(CN(C(=O)COc2cccc([N+](=O)[O-])c2)c2ccccn2)cc1,/,/,1%,/,/,/
